DRD3 agonist: qHTS of D3 Dopamine Receptor Agonist: qHTS; D(3) dopamine receptor (Homo sapiens), P35462; D3R DiscoveRx beta-arrestin cells, luminescence, 90 min; max activation, %; actives 0.58% (n = 410,000); in the data active means max activation above about 30%; further: 0% is about no effect
Target sequence (P35462 whole entry, looked up): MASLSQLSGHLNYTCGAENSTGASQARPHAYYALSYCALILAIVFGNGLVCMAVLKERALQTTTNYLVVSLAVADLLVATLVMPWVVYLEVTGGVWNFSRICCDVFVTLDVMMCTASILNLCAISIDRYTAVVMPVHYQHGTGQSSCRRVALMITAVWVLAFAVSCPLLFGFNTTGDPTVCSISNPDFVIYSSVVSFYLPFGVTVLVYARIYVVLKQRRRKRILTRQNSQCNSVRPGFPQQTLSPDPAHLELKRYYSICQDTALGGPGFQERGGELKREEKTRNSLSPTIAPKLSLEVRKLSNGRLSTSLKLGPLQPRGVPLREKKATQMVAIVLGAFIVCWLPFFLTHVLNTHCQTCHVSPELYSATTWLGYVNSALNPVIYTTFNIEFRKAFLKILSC
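Agonist mode: compounds and dopamine controls were applied to plated cells for 90 min at 37 degrees C after an overnight attachment at 1500 cells/well. Luminescent read-out followed 30 - 60 minutes at room temperature with DiscoveRx detection reagent.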
KB-V1 MDR tox: qHTS assay for MDR1-selective chemotherapeutics: Primary screen using the drug-selected MDR subline cells KB-V1; AID 1347076, 2019; KB-V1 MDR cells viability, CellTiter-Glo, 72 h; actives 3.4% (n = 400,000); Potency, µM (doses to about 46.1 µM), most hits filed as cytotoxic; further: potency means the concentration at half of the fitted maximal effect; on the % scale 0 is the no-effect control and ±100 the full control effect; nearly all actives have a fitted effect of over 60% in size
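Cytotoxicity via CellTiter-Glo luminescence after 72 h compound exposure at 37 degrees C. Cells: drug-selected KB-V1 line, DMEM phenol-red free plus 10% FBS. Compounds tested at multiple concentrations; normalized data fitted to concentration-effect curves.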
SW480 rerep: A quantitative high throughput screen for small molecules that induce DNA re-replication in SW480 colon adenocarcinoma cells; Potency, µM (titrated, usually from 46.1 µM), without a hit: at the top dose re-replication activation, actives largely listed as activators; SW480 DNA re-replication, Hoechst DNA content imaging, 48 h; AID 624297, 2012; actives 1.8% (n = 340,000); further: potency means the concentration at half of the fitted maximal effect; % of control where 0% means no effect; nearly all actives have a fitted effect of over 55% in size
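First, 250 cells per well were seeded. Next, compound or vehicle (23 nL) was pinned in, plates sat 48 hr at 37 C. Finally Hoechst was added for 40 min before fluorescence scanning.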
KB-3-1 tox: qHTS assay for MDR1-selective chemotherapeutics: Primary screen using the parental adenocarcinoma cell KB-3-1. KB-3-1 viability, CellTiter-Glo ATP luminescence, 72 h. Potency, µM (series often up to 46.1 µM), most hits filed as cytotoxic. actives 1.4% (n = 400,000). AID 1347075, 2019; further: potency means the concentration at half of the fitted maximal effect; on the % scale 0 is the no-effect control and ±100 the full control effect; nearly all actives have a fitted effect of over 60% in size
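Parental KB-3-1 adenocarcinoma cells in phenol-red-free DMEM with 10% FBS were pin-treated with compounds at several concentrations, incubated 72 h at 37 °C, and viability read by CellTiter-Glo luminescence; concentration-effect curves were fitted after normalization.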
MCF10A rereplic: A quantitative high throughput screen for small molecules that induce DNA re-replication in MCF 10a normal breast cells | MCF 10A DNA re-replication, Hoechst nuclear intensity, 48 h | Potency, µM (highest dose often 46.1 µM), for the others: at the highest dose activity, positive = re-replication, hits mostly activators | actives 2.9% (n = 350,000) | AID 624296, 2012; further: potency means the concentration at half of the fitted maximal effect; % of control where 0% means no effect; nearly all actives have a fitted effect of over 50% in size
DRD3 antagonist: qHTS of D3 Dopamine Receptor Antagonist: qHTS. D3R cells, DiscoveRx beta-arrestin luminescence, antagonist mode; hits give low values. actives 2.5% (n = 360,000). D(3) dopamine receptor (Homo sapiens), P35462. max response, negative = inhibition, %. AID 652054, 2013; in the data active means max response below about -50%; inconclusive means no clear call, values can overlap the other calls; further: on the % scale 0 is the no-effect control and ±100 the full control effect
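Cells plated overnight at 1500 cells/well, then exposed to library compounds with dopamine controls for 90 minutes at 37 degrees C. DiscoveRx reagent added for 30–60 minutes at room temperature; luminescence read, quantitative HTS format.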
* marks the source's active call; other numbers are inactive results; ! = not active in a repeat; [ ] = another dose, or the depositor's remark. Rows were chosen to be rich in hits. Some 8.9% of all compounds tested hit in one or more screens of this group. Unless noted, the call rests on the fitted dose curve; in most records, active means well fitted curve in the direction sought with a large enough effect; inconclusive means small, poorly fitted or top-dose-only effect, or another doubt; inactive means no such curve, though single readings can be large; an effect the other way counts as inactive or inconclusive.

What do the screens show for `CCON=O`?
DRD3 agonist: 7; SW480 rerep: 0.94µM*; MCF10A rereplic: 0%

How did c1ccc2nc3ccccc3nc2c1 do in these assays?
DRD3 agonist: -26; KB-V1 MDR tox: inactive; SW480 rerep: 18%; KB-3-1 tox: inactive; MCF10A rereplic: inconclusive; DRD3 antagonist: -25

How did C[C@@H]1O[C@@H](O[C@@H]2C=C3CC[C@@H]4[C@@H](CC[C@]5(C)[C@H](c6ccc(=O)oc6)CC[C@@]45O)[C@@]3(C)CC2)[C@H](O)[C@H](O)[C@H]1O do in these assays?
KB-V1 MDR tox: 0.92µM*; KB-3-1 tox: 0.012µM*

Results for CC(=Nc1c(C)n(C)n(-c2ccccc2)c1=O)c1c(O)n(Cc2ccccc2)c(=O)[nH]c1=O ?
DRD3 agonist: -13; KB-V1 MDR tox: inactive; SW480 rerep: -3%; KB-3-1 tox: inactive; MCF10A rereplic: -2%; DRD3 antagonist: -51*

How did O=C(Nc1ccc(Cl)c(Cl)c1)c1ccco1 do in these assays?
DRD3 agonist: 23; KB-V1 MDR tox: inactive; SW480 rerep: 1%; KB-3-1 tox: inactive; MCF10A rereplic: 2%; DRD3 antagonist: 9

How did CCOC(=O)C12C(=O)OCC1C2c1ccccc1 (configuration not stated) do in these assays?
DRD3 agonist: 1; KB-V1 MDR tox: inactive; KB-3-1 tox: inconclusive; DRD3 antagonist: 8

How did CN1CCN(Cc2ccc(Br)s2)CC1 do in these assays?
DRD3 agonist: -29; KB-V1 MDR tox: inactive; SW480 rerep: -3%; KB-3-1 tox: inactive; MCF10A rereplic: -7%; DRD3 antagonist: -77*

Results for N[C@@H](Cc1ccc(Oc2cc(I)c(O)c(I)c2)c(I)c1)C(=O)O ?
DRD3 agonist: -11

How did CC(C)NS(=O)(=O)c1ccc(OCC(=O)N2CCN(Cc3ccc4c(c3)OCO4)CC2)c(Cl)c1 do in these assays?
DRD3 agonist: 11; KB-V1 MDR tox: inactive; SW480 rerep: -2%; KB-3-1 tox: inactive; MCF10A rereplic: 28%; DRD3 antagonist: 23

How did COC(=O)C1=C(c2cc3ccccc3o2)C[C@@H]2CC[C@H]1N2C(=O)NCCCOC(C)C do in these assays?
DRD3 agonist: -1; KB-V1 MDR tox: inactive; SW480 rerep: -2%; KB-3-1 tox: inactive; MCF10A rereplic: 5%; DRD3 antagonist: 8

Results for CSCCC(c1nnnn1C1CCCCC1)N1CCC(n2c(=O)[nH]c3ccccc32)CC1 (configuration not stated) ?
DRD3 agonist: 6; KB-V1 MDR tox: inactive; KB-3-1 tox: inactive; DRD3 antagonist: 11

What do the screens show for `CCN(CC)c1ccc(N=Cc2c(O)n(Cc3ccco3)c(=O)[nH]c2=O)cc1`?
DRD3 agonist: 8; KB-V1 MDR tox: inactive; SW480 rerep: 70%; KB-3-1 tox: inactive; MCF10A rereplic: 26µM*; DRD3 antagonist: -6

What do the screens show for `CN(C(=O)Oc1ccc(Cl)c2cccnc12)c1ccccc1`?
DRD3 agonist: 3; KB-V1 MDR tox: 18µM*; SW480 rerep: 5%; KB-3-1 tox: inactive; MCF10A rereplic: 9%; DRD3 antagonist: 7

How did CC(=O)Nc1ccccc1C(=O)OCC(=O)c1ccc2ccccc2c1 do in these assays?
DRD3 agonist: 25; KB-V1 MDR tox: 15µM*; SW480 rerep: -3%; KB-3-1 tox: inactive; MCF10A rereplic: 1%; DRD3 antagonist: 48

How did C=C(C=O)C[C@@H]1C[C@H](O)C2OC3C[C@]4(C)OC5/C=C\CC6OC7C(CC=CCC6OC5CCCC4OC3CC2O1)OC1CC2OC3CC(=O)OC3C[C@@H](C)C[C@@]2(C)OC1C[C@@H]7C (some centres not stated) do in these assays?
DRD3 agonist: -46; KB-V1 MDR tox: 8.2µM*; SW480 rerep: 36%[9.22 µM]; KB-3-1 tox: 4.6µM*; MCF10A rereplic: 0.73µM*; DRD3 antagonist: inconclusive

What do the screens show for `CCCc1nc(SC)ncc1C(=O)Nc1ccc(Cl)cc1C(=O)c1ccccc1`?
DRD3 agonist: 9; KB-V1 MDR tox: inactive; KB-3-1 tox: inactive

How did Oc1cc2c(cc1CN1CCN(c3ccccc3F)CC1)OCO2 do in these assays?
DRD3 agonist: -22; KB-V1 MDR tox: inactive; SW480 rerep: 3%; KB-3-1 tox: inactive; MCF10A rereplic: 1%; DRD3 antagonist: -96*

How did Cc1cc(C)cc(C(=O)OC2C[C@H]3CC[C@@H](C2)N3C)c1 (some centres not stated) do in these assays?
DRD3 agonist: -6

What do the screens show for `O=C(COc1ccc(Br)cc1)N1CCN(Cc2c[nH]c3ccccc23)CC1`?
DRD3 agonist: -17; KB-V1 MDR tox: 18µM*; SW480 rerep: inconclusive; KB-3-1 tox: inactive; MCF10A rereplic: inconclusive; DRD3 antagonist: -6

Results for O=c1c2ccccc2[se]n1-c1ccccc1 ?
DRD3 agonist: -6; KB-V1 MDR tox: inconclusive; SW480 rerep: 18µM*; KB-3-1 tox: inconclusive; MCF10A rereplic: inconclusive; DRD3 antagonist: 5

How did CC(=O)O[C@H]1[C@H]2O[C@]23[C@@H]2CC[C@]4(O)C[C@@H](O)CC[C@]4(C)C2CC[C@]3(C)[C@H]1c1ccc(=O)oc1 (some centres not stated) do in these assays?
DRD3 agonist: 8; KB-V1 MDR tox: inactive; SW480 rerep: 0%; KB-3-1 tox: inconclusive; MCF10A rereplic: 19%; DRD3 antagonist: 62

What do the screens show for `Cn1nc(C(F)(F)F)c(-c2ccccc2)c1N`?
DRD3 agonist: -17; KB-V1 MDR tox: inconclusive; SW480 rerep: -9%; KB-3-1 tox: inactive; MCF10A rereplic: inconclusive; DRD3 antagonist: -12

How did COc1ccc(Oc2cc(NC(=O)c3nn(C)cc3[N+](=O)[O-])cc([N+](=O)[O-])c2)cc1 do in these assays?
DRD3 agonist: -5; KB-V1 MDR tox: inconclusive; SW480 rerep: inconclusive; KB-3-1 tox: 21µM*; MCF10A rereplic: 2.1µM*; DRD3 antagonist: inconclusive

What do the screens show for `C=C(C)[C@H]1Cc2c(ccc3c2O[C@@H]2COc4cc(OC)c(OC)cc4[C@@H]2C3=O)O1`?
DRD3 agonist: 4; SW480 rerep: inconclusive; MCF10A rereplic: 3.9µM*!

Results for COC(=O)C1=C(c2cc3ccccc3o2)C[C@@H]2CC[C@H]1N2C(=O)N1CCOCC1 ?
DRD3 agonist: -6; KB-V1 MDR tox: 23µM*; SW480 rerep: inconclusive; KB-3-1 tox: 5.8µM*; MCF10A rereplic: inconclusive; DRD3 antagonist: 6

What do the screens show for `CCCSc1cc(OC)c(CCN)cc1OC`?
DRD3 agonist: -27

Compound activity (PubChem)
